Sampled rows, rich in hits. Any-hit rate of the full collection: about 1.5%.
Mtb MenB inh = inhibitors of Mycobacterium tuberculosis MenB enzyme; MenB enzyme assay, absorbance read-out; inhibition, % (test concentration not listed); hit rate 0.43% among 100,000; AID 540299; in the data active = inhibition above about 21%, passing the limit was not always enough
Target sequence (P9WNP5 whole entry, looked up): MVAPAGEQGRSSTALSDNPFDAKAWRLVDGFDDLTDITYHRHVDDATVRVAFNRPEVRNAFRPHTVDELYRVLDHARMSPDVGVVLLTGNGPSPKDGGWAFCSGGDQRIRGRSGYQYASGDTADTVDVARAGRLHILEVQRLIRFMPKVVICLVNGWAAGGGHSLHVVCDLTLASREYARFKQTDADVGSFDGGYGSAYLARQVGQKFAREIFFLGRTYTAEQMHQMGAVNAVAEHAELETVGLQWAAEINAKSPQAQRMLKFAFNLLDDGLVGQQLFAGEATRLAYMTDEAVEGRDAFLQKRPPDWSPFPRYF
Polio RdRp inh = inhibitors of poliovirus RNA polymerase binding and polymerization. poliovirus polymerase elongation, fluorescence polarization; active compounds read low. % elongation, % (compound at 16.7 µg/mL). hit rate 0.66% among 150,000. AID 588519; in the data active = % elongation below about 90%
AID504770 = E. coli YBA685 growth inhibition, screen for V. cholerae RctB inhibitors. E. coli YBA685 rctB-dependent plasmid, OD600 growth, 3 h; active compounds read low. z-score (test concentration not listed). hit rate 0.27% among 130,000. AID 504770; in the data active = z-score below about -2, passing the limit was not always enough
MbtI inh = inhibitors of Mycobacterium tuberculosis siderophore enzyme MbtI. AID 493033. hit rate 0.89% among 100,000. purified MbtI enzyme, fluorescence intensity read-out. inhibition, % (concentration not given with the values); in the data active = inhibition mostly above about 56%, no sharp cut-off; inactive = mostly below about 77%
* = called active by the depositor; / = no result given.

SMILES	Mtb MenB inh	Polio RdRp inh	AID504770	MbtI inh
N/C(=N\O)c1cccs1	12	107	-0.45	-2
Cc1ccc(N=NN(C)C)cc1	/	/	-6.7*	/
COc1cccc(NC(=O)Cc2ccc(NC(=O)N3CCCCc4ccccc43)cc2)c1	/	104	/	/
Cc1cc2nc3ccc(=[N+](C)C)cc-3sc2cc1N	12	2.0*	13	/
N#CC1(NC(=O)Cn2cnc3c(Cl)cc(Cl)cc3c2=O)CCCCC1	-1	104	-0.65	0
CC1(C)CCC2=C(O1)c1ccccc1C(=O)C2=O	8	89*	/	2
COc1ccc(N2CCN(C(=O)CCC(=O)NNc3nc4ccccc4c4nc(C)nn34)CC2)cc1	/	87*	/	/
CCOC(=O)CC1=Nn2c(nnc2C2CCCCC2)SC1	-16	105	-0.45	3
Brc1ccc(C2=Nn3c(Cn4nnc5ccccc54)nnc3SC2)cc1	-5	69*	0.25	68*
Cc1nn(CCCC(=O)NC2CCCCC2C)c(=O)c2cc3sccc3n12 (configuration not stated)	9	100	-0.3	-1
O=C(O)Cc1n[nH]c(=O)c2ccccc12	37*	101	-0.65	-9
S=C(c1ccc(-c2ccccc2)o1)N1CCN(c2ccccc2)CC1	2	68*	-0.45	92*
O=C(Cn1c(=O)n(Cc2ccco2)c(=O)c2oc3ccccc3c21)Nc1cccc(Cl)c1	-5	103	-0.85	-48
O=C(Oc1ccc(F)cc1)c1nsc(Cl)c1Cl	-39	88*	0.8	/
CO/N=C(\C(=O)NC1C(=O)N2C(C(=O)OCOC(=O)C(C)(C)C)=C(/C=C\c3scnc3C)CSC12)c1csc(N)n1 (configuration not stated)	-1	100	-0.1	-15
O=C(OCc1ccccc1)Sc1nc2ccccc2o1	-25	97	-0.25	30
Cc1ccc(S(=O)(=O)N2CCCN(C)CC2)cc1	/	101	-3.9*	-9
O=C1OC(c2ccccc2)=C/C1=C/c1ccccc1	/	/	1	/
CC(C#N)Sc1nnc(-c2cccs2)n1CC1CCCO1 (configuration not stated)	-44	99	-0.7	-3
Nc1cc2ccccc2cc1C(=O)O	-15	52*	-0.45	6
CN1CCn2ccc3[nH]c(=O)nc1c32	-23	105	2.5	137
O=C(CSc1nnc(-c2ccco2)c(-c2ccco2)n1)N1c2ccccc2Sc2ccc(Cl)cc21	33*	101	-0.75	44
Cc1ccccc1Nc1nc(N)nc(CSc2nnc(Cc3ccccc3)o2)n1	3	97	1	4
Cc1ccc(Nc2nn(CN3CCOCC3)c(=S)s2)cc1	-37	102	-1	90*
CCC(C)CCCNc1n[nH]c(=S)s1 (configuration not stated)	-19	96	0.3	98*
SMILES	Mtb MenB inh	Polio RdRp inh	AID504770	MbtI inh
CCOc1ccccc1C(=O)Nc1ccccc1	-9	102	-0.9	-6
COc1ccc(/C=N/n2cn[nH]c2=S)cc1OC	-27	104	-1.1	-13
CCOC(=O)c1cc(C(=O)O)nn1C	28*	101	0.05	-2
CCOC(=O)c1sc(NC(=O)c2cccs2)nc1-c1ccccc1	/	/	-0.25	/
COc1cccc(C2CC(=O)N3CN(C4CCCCC4)CSC3=C2C#N)c1 (configuration not stated)	/	77*	/	/
CC1=NN(C(=O)C2CCCCC2)C(O)(c2ccccc2)C1 (configuration not stated)	-10	103	-1.1	-17
COC(=O)C1=C(NC(=O)c2ccccc2F)CCS1	2	100	-0.05	-3
NC(=O)CCSc1n[nH]c(=S)s1	-7	101	-0.95	56
CCC(C)N1CCN(C2CCCCC2)CC1 (configuration not stated)	44*	100	-0.4	-11
COC(=O)c1c(NC(=O)COc2cc(C)c(Cl)c(C)c2)sc2c1CCCC2	/	90*	/	/
O=C(O)c1cc(=O)c2ccccc2[nH]1	15	99	1.4	31
CCOC(=O)c1c(NC(=O)COc2ccc(C(C)(C)C)cc2)sc2c1CCCC2	/	104	/	/
N#Cc1cc2c([nH]c1=S)CCCC2	-217	98	-0.1	102*
S=c1[nH]nc(-c2ccncc2)n1-c1ccc2c(c1)OCO2	-4	99	0.9	62*
CCOC(=O)c1cccc(NC(=O)Cc2ccc(NC(=O)N3CCCCc4ccccc43)cc2)c1	/	21*	/	/
COC(=O)c1cc(-c2ccccc2)sc1NC(=O)C1CCCO1 (configuration not stated)	-33	85*	-0.85	/
Cc1ccc2nc(Cl)c(CC3CC(c4ccccc4)=NN3C(=O)CCCC(=O)O)cc2c1 (configuration not stated)	7	101	-0.35	0
Cc1ccc(S(=O)(=O)c2ccccc2)cc1S	-12	62*	0.55	/
COc1ccc(CCN2CC(=O)N3CCCC(C4=CC(=O)C=CC4=O)=C3C2=O)cc1OC	-13	95	-0.4	99*
CC(=O)OCCOCn1cc(I)c(=O)[nH]c1=O	1	101	-0.7	-4
CC1CCN(S(=O)(=O)c2ccc3[nH]c(=O)cc(C(=O)NCCCN4CCOCC4)c3c2)CC1	-10	99	-0.4	22
O=C(O)CCN1CCN(c2cccc(Cl)c2)CC1	-19	101	-0.9	-8
O=C(CCC(=O)N1CC=C(c2c[nH]c3ccccc23)CC1)NC1CCCC1	-2	100	-0.9	-56
CC1=C/C(=N\S(=O)(=O)c2ccccc2)C=CC1=O	-27	103	-0.9	101*
CCc1cc2c3c(c(=O)oc2cc1OCC(=O)OC(C)(C)C)CCCC3	4	102	-0.25	3
SMILES	Mtb MenB inh	Polio RdRp inh	AID504770	MbtI inh
Cc1ccc(-n2c(C)nc3c(cnn3-c3ccccc3)c2=O)cc1	/	82*	/	/
COC(=O)c1cccc2c(Br)ccc(C(=O)OC)c12	/	/	-1	/
O=c1[nH]c(=S)n(CCc2ccccc2)c2c1CN(CCc1ccccc1)CN2	7	103	-0.25	0
c1ccc(OCc2nn3c(-c4ccccc4)nnc3s2)cc1	-45	96	0.55	86*
C=CCn1cn[nH]c1=S	-7	101	0	61*
CCN1C=C(C(=O)OC)C(c2ccc(C(C)C)cc2)C(C(=O)OC)=C1	-42	99	-0.5	-79
CC(=O)Nc1sc2c(c1CN(C)C)CCCC2	-13	107	-0.75	-6
O=C(O)CN1C(=O)Cc2ccccc2C1=O	-37	24*	0.25	-4
N#Cc1ccc(S(=O)(=O)N2CCNCC2)cc1	27*	102	-0.1	-3
COc1ccc(C2N=C(c3ccccc3C)NO2)cc1O (configuration not stated)	-34	102	0.65	-24
Oc1c(C(c2cccs2)N2CCCCC2)ccc2cccnc12 (configuration not stated)	-76	135	0.1	97*
COc1ccc(-n2c(C(C)N3CCCCC3)n[nH]c2=S)cc1 (configuration not stated)	1	103	-5.2*	-6
CCn1ccc2c(OCC(=O)NC3CCCC3)cccc2c1=O	9	100	2	42
